# Assay results: PubChem BioAssay (NCATS)
# Results filed as inconclusive are left out. Entries that show only a call come without a potency. Active and inactive are the calls of the source. The call rests on the fitted dose curve; in most records, active means well fitted activation curve with a large enough effect; inconclusive means small, poorly fitted or top-dose-only effect; inactive means flat fitted curve, though single readings scatter.
# Assay: Cellular Toxicity (caspase-3) H-4-II-E (AID 663);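 on caspase-3 activation: cells exposed to compound for 16 hr before readout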
# Settings: H-4-II-E rat hepatoma; Potency: caspase-3 activation; series mostly up to 92.2 µM
# Description: NIH Chemical Genomics Center [NCGC]
# NIH Molecular Libraries Screening Centers Network [MLSCN]
# National Institutes of Environmental Health Sciences [NIEHS]
# National Toxicology Program [NTP]
# We have developed a 1536-well cell-based assay for quantitative high throughput screening (qHTS) against a number of cell lines to determine in vitro caspase 3/7 of small molecules. This particular assay uses the H-4-II-E cell line which is derived from rat hepatoma.
# NCGC Assay Protocol Summary:
# The Caspase-Glo 3/7 assay (Promega) is a homogeneous method to measure caspase-3 and caspase-7 activities in cultured cells. The quantitation of caspase 3/7 activity is based on the cleavage of a peptide-aminoluciferin substrate. After caspase cleaves the substrate the free aminoluciferin is liberated and serves as the substrate of luciferase, which generates the light. The luminescent signal is proportional to amount of caspase 3/7 activity present.
# Using the Caspase-Glo 3/7 assay, the amount of caspase 3/7 activity was measured in the H-4-II-E cell line with complete culture medium following compound treatment for 16 hours. The assay was performed in opaque white 1536-well plates. In the screen, tamoxifen and doxorubicin were used as positive controls. Library compounds were measured for their ability to cause the activation of caspase 3/7 in the cell line, as reflected by an increase in luminescence signal, in a concentration-dependent manner. Data were normalized to the controls for basal activity (DMSO only) and 100% stimulation (100 uM tamoxifen). AC50 values were determined from concentration-response data modeled with the standard Hill equation.
# qHTS protocol for caspase 3/7 assay in H-4-II-E cells
# [Step] [Parameter] [Value] [Description]
# 1. Reagent; 5 uL; 1500 H-4-II-E cells/well
# 2. Time; 5 hr; 37 °C incubation
# 4. Controls; 23 nL; Tamoxifen 0.23 uM to 100 uM & Doxorubicin 7.0 pM to 100 uM
# 5. Time; 16 hr; 37 °C incubation
# 6. Reagent; 5 uL; Caspase-Glo 3/7 reagent
# 7. Time; 20 min; Room Temperature
# 8. Detection; Luminescence; Viewlux plate reader
# Keywords: caspase 3/7, apoptosis, H-4-II-E cell line, luminescence, NTPHTS, NTPHTS_NCGC, NIEHS, EPA, DSSTox, MLSMR, MLSCN, NIH Roadmap, qHTS, NCGC
# Potency means the concentration at half of the fitted maximal effect.
row,SMILES,Potency
1,CCCN(CCC)S(=O)(=O)c1ccc(C(=O)O)cc1,inactive
2,CCOc1ccc(NC(C)=O)cc1,inactive
3,CCCCC(CC)COC(=O)c1ccc(N(C)C)cc1 (stereo not given),inactive
4,Oc1ccc(Cl)cc1Cc1cc(Cl)ccc1O,inactive
5,COc1ccc(C(=O)c2ccccc2)c(O)c1,inactive
6,C/C=C/c1ccc(O)c(OC)c1,inactive
7,C=C[C@H]1CN2CC[C@H]1C[C@@H]2[C@@H](O)c1ccnc2ccc(OC)cc12,inactive
8,COc1cc([C@H]2Oc3cc([C@H]4Oc5cc(O)cc(O)c5C(=O)[C@@H]4O)ccc3O[C@@H]2CO)ccc1O,31.6 µM (active)
9,NCCNc1cccc2ccccc12,inactive
10,Oc1c(Cl)cc(Cl)c(Cl)c1Cc1c(O)c(Cl)cc(Cl)c1Cl,inactive
11,NC(=O)c1ccccc1O,inactive
12,O=C(O)c1ccc(S(=O)(=O)N(Cl)Cl)cc1,inactive
13,CCOc1ccccc1C(N)=O,inactive
14,COc1ccc(C(Cl)=C(c2ccc(OC)cc2)c2ccc(OC)cc2)cc1,inactive
15,OC[C@H]1O[C@@H]2O[C@H]3[C@H](O)[C@@H](O)[C@@H](O[C@H]4[C@H](O)[C@@H](O)[C@@H](O[C@H]5[C@H](O)[C@@H](O)[C@@H](O[C@H]6[C@H](O)[C@@H](O)[C@@H](O[C@H]7[C@H](O)[C@@H](O)[C@@H](O[C@H]8[C@H](O)[C@@H](O)[C@@H](O[C@H]1[C@H](O)[C@H]2O)O[C@@H]8CO)O[C@@H]7CO)O[C@@H]6CO)O[C@@H]5CO)O[C@@H]4CO)O[C@@H]3CO,inactive
